Experimental data published in the supplement of paper PMC9262897, “Low-cost anti-mycobacterial drug discovery using engineered E. coli” (Nature Communications, 2022).
± gives the standard deviation of the averaged measurements.

System: E. coli TESEC Mtb Alr
Experiment: growth (OD600 after 10 h); higher = more growth (less inhibition)
Details: compound 0.1 mM
Description: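 TESEC Mtb Alr E. coli, or the Alr+ wild-type control, in 384-well plates with Prestwick library compounds at 0.1 mM and 1% DMSO, across arabinose induction levels of 1E3 to 1E7 nM. Growth is read as OD600 after 10 h at 37 °C in triplicate biological replicates.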

[1] = arabinose 1000 nM, raw OD600 reference: median of DMSO wells 0.294, cell-free background 0.041
[2] = arabinose 10000 nM, raw OD600 reference: median of DMSO wells 0.264, cell-free background 0.041
[3] = arabinose 100000 nM, raw OD600 reference: median of DMSO wells 0.201, cell-free background 0.041
[4] = arabinose 1000000 nM, raw OD600 reference: median of DMSO wells 0.193, cell-free background 0.041
[5] = arabinose 10000000 nM, raw OD600 reference: median of DMSO wells 0.146, cell-free background 0.041

Structure (SMILES) | growth [1] | growth [2] | growth [3] | growth [4] | growth [5]
C[C@]12CC[C@@H](O)C[C@@H]1CC[C@@H]1[C@@H]2CC[C@]2(C)C(=O)CC[C@@H]12 [Androsterone] | 0.123 ± 0.002 | 0.212 ± 0.012 | 0.118 ± 0.0038 | 0.0932 ± 0.0027 | 0.0878 ± 0.0015
CN[C@@H]1[C@@H](O)[C@@H](O[C@@H]2[C@@H](O)[C@H](O[C@H]3O[C@H](CN)CC[C@H]3N)[C@@H](N)C[C@H]2N)OC[C@]1(C)O.CN[C@@H]1[C@@H](O)[C@@H](O[C@@H]2[C@@H](O)[C@H](O[C@H]3O[C@H]([C@@H](C)N)CC[C@H]3N)[C@@H](N)C[C@H]2N)OC[C@]1(C)O.CN[C@@H]1[C@@H](O)[C@@H](O[C@@H]2[C@@H](O)[C@H](O[C@H]3O[C@H]([C@@H](C)NC)CC[C@H]3N)[C@@H](N)C[C@H]2N)OC[C@]1(C)O [Gentamicine sulfate] | 0.04643 ± 0.00025 | 0.0414 ± 0.00061 | 0.0505 ± 0.0026 | 0.0448 ± 0.00064 | 0.075 ± 0.001
CO[C@]12C[C@@H](COC(=O)c3cncc(Br)c3)CN(C)[C@@H]1Cc1cn(C)c3cccc2c13 [Nicergoline] | 0.184 ± 0.0071 | 0.194 ± 0.0054 | 0.223 ± 0.0047 | 0.102 ± 0.0052 | 0.184 ± 0.0056
C[N+]1(C)CCOC(O)(c2ccc(-c3ccc(C4(O)C[N+](C)(C)CCO4)cc3)cc2)C1 (stereo not given) [Hemicholinium bromide] | 0.298 ± 0.02 | 0.276 ± 0.0044 | 0.229 ± 0.025 | 0.1741 ± 0.00078 | 0.195 ± 0.0053
CN1C(=O)CCS(=O)(=O)C1c1ccc(Cl)cc1 (stereo not given) [Chlormezanone] | 0.298 ± 0.018 | 0.256 ± 0.0031 | 0.256 ± 0.012 | 0.188 ± 0.013 | 0.146 ± 0.005
CC(O)(CS(=O)(=O)c1ccc(F)cc1)C(=O)Nc1ccc(C#N)c(C(F)(F)F)c1 (stereo not given) [Bicalutamide] | 0.2 ± 0.0073 | 0.306 ± 0.018 | 0.1769 ± 0.0014 | 0.108 ± 0.0031 | 0.15 ± 0.0023
CNC(C)(C)Cc1ccccc1 [Mephentermine hemisulfate] | 0.303 ± 0.018 | 0.274 ± 0.0032 | 0.224 ± 0.012 | 0.193 ± 0.0098 | 0.138 ± 0.0038
COc1ccc(C(=O)N2CCCC2=O)cc1 [Aniracetam] | 0.3088 ± 0.0018 | 0.246 ± 0.01 | 0.236 ± 0.021 | 0.172 ± 0.0084 | 0.167 ± 0.0026
